Data: PubChem BioAssay AID1159580 (chemical genetic matrix, 2015)
Values joined by “and” are separate entries in the source; they are usually repeats but may differ in a detail not shown here. Identical values can stand only once. The whole screen tested about 5,500 compounds, of which about 2,000 (36%) were called active. Not shown: some 18% with an inconclusive outcome. No stated cut-off is given here; in the data, active means normalized growth mostly below about 0.91 (no sharp cut-off); inconclusive means no clear call, values can overlap the other calls; inactive means mostly above about 0.92. Some of the results follow.

Experiment: chemical genetic growth profiling, strain panel (AID 1159580);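 further: tested at 20 µM; growth read once vehicle control cultures reached saturation at 30 °C; 1 = growth at the plate median or of vehicle wells; lower values mean less growth of the strain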
Conditions: growth OD

Measured: normalized growth

CCCCNc1ccc(C(=O)OCCN(C)C)cc1
inactive: S. cerevisiae deletion strains, locus YJR075W, strain HOC1, active compounds read low 1.02 | S. cerevisiae deletion strains, locus YKL009W, strain mrt4, active compounds read low 1.02 | S. cerevisiae deletion strains, locus YKL068W, active compounds read low 1.01 | S. cerevisiae deletion strains, locus YKL085W, strain MDH1 (second series), active compounds read low 1.01 | S. cerevisiae deletion strains, locus YKL085W, strain MDH1, active compounds read low 1.01 | S. cerevisiae deletion strains, locus YKL160W, strain elf1, active compounds read low 1.03 | S. cerevisiae deletion strains, locus YKL190W, strain CNB1, active compounds read low 1.01 | S. cerevisiae deletion strains, locus YKR001C, strain vps1, active compounds read low 1.01 | S. cerevisiae deletion strains, locus YKR026C, strain gcn3, active compounds read low 1.01 | S. cerevisiae deletion strains, locus YKR091W, strain srl3, active compounds read low 1.01 | S. cerevisiae deletion strains, locus YLL001W, strain dnm1, active compounds read low 1 | S. cerevisiae deletion strains, locus YLL026W, active compounds read low 1.01 | S. cerevisiae deletion strains, locus YLL041C, strain sdh2, active compounds read low 0.998 | S. cerevisiae deletion strains, locus YLR027C, strain aat2, active compounds read low 1.01 | S. cerevisiae deletion strains, locus YLR039C, strain RIC1, active compounds read low 1.14 | S. cerevisiae deletion strains, locus YLR058C, strain SHM2, active compounds read low 1.01 | S. cerevisiae deletion strains, locus YLR102C, strain apc9, active compounds read low 1.02 | S. cerevisiae deletion strains, locus YLR113W, strain HOG1, active compounds read low 0.982 | S. cerevisiae deletion strains, locus YLR221C, strain rsa3, active compounds read low 0.975 | S. cerevisiae deletion strains, locus YLR258W, strain gsy2, active compounds read low 1.02 | S. cerevisiae deletion strains, locus YLR262C, strain YPT6 (second series), active compounds read low 1.05 | S. cerevisiae deletion strains, locus YLR262C, strain YPT6, active compounds read low 1.13 | S. cerevisiae deletion strains, locus YLR268W, strain sec22, active compounds read low 1.04 | S. cerevisiae deletion strains, locus YLR320W, strain mms22, active compounds read low 0.988 | S. cerevisiae deletion strains, locus YLR330W, strain CHS5, active compounds read low 1 | S. cerevisiae deletion strains, locus YLR342W, strain FKS1 (second series), active compounds read low 1 | S. cerevisiae deletion strains, locus YLR342W, strain FKS1, active compounds read low 1.02 | S. cerevisiae deletion strains, locus YLR357W, strain rsc2, active compounds read low 1.13 | S. cerevisiae deletion strains, locus YLR370C, strain arc18, active compounds read low 1.01 | S. cerevisiae deletion strains, locus YLR371W, strain rom2, active compounds read low 1.02 | S. cerevisiae deletion strains, locus YLR384C, strain iki3, active compounds read low 1.02 | S. cerevisiae deletion strains, locus YLR418C, strain cdc73, active compounds read low 1.01 | S. cerevisiae deletion strains, locus YML016C, strain PPZ1, active compounds read low 1 | S. cerevisiae deletion strains, locus YML032C, strain rad52, active compounds read low 1.02 | S. cerevisiae deletion strains, locus YML120C, strain ndi1, active compounds read low 0.995 | S. cerevisiae deletion strains, locus YML124C, strain tub3, active compounds read low 1.02 | S. cerevisiae deletion strains, locus YMR058W, strain fet3, active compounds read low 1.02 | S. cerevisiae deletion strains, locus YMR078C, strain ctf18, active compounds read low 1.02 | S. cerevisiae deletion strains, locus YMR125W, strain sto1, active compounds read low 1.05 | S. cerevisiae deletion strains, locus YMR129W, active compounds read low 1.01 | S. cerevisiae deletion strains, locus YMR205C, strain PFK2, active compounds read low 1.02 | S. cerevisiae deletion strains, locus YMR223W, strain ubp8, active compounds read low 1.01 | S. cerevisiae deletion strains, locus YMR231W, strain pep5, active compounds read low 1.02 | S. cerevisiae deletion strains, locus YMR307W, strain GAS1, active compounds read low 0.943 and 1.02 | S. cerevisiae deletion strains, locus YNL067W, strain RPL9B, active compounds read low 1.01 | S. cerevisiae deletion strains, locus YNL071W, strain lat1, active compounds read low 1.02 | S. cerevisiae deletion strains, locus YNL128W, strain TEP1, active compounds read low 1.02 | S. cerevisiae deletion strains, locus YNL153C, strain GIM3, active compounds read low 1 | S. cerevisiae deletion strains, locus YNL175C, strain NOP13, active compounds read low 1.01 | S. cerevisiae deletion strains, locus YNL183C, strain NPR1, active compounds read low 0.93 | S. cerevisiae deletion strains, locus YNL197C, strain WHI3, active compounds read low 0.982 | S. cerevisiae deletion strains, locus YNL209W, strain ssb2, active compounds read low 1.02 | S. cerevisiae deletion strains, locus YNL224C, strain SQS1, active compounds read low 0.99 | S. cerevisiae deletion strains, locus YNL233W, strain BNI4, active compounds read low 1 | S. cerevisiae deletion strains, locus YNL250W, strain rad50, active compounds read low 0.998 | S. cerevisiae deletion strains, locus YNL271C, strain bni1, active compounds read low 1.01 | S. cerevisiae deletion strains, locus YNL298W, strain CLA4, active compounds read low 1.02 | S. cerevisiae deletion strains, locus YNL307C, strain MCK1, active compounds read low 1.02 | S. cerevisiae deletion strains, locus YNL322C, strain KRE1 (second series), active compounds read low 1.01 | S. cerevisiae deletion strains, locus YNL322C, strain KRE1, active compounds read low 1.01 and 1.02 | S. cerevisiae deletion strains, locus YNR049C, strain mso1, active compounds read low 1.02 | S. cerevisiae deletion strains, locus YNR052C, strain pop2, active compounds read low 1.01 | S. cerevisiae deletion strains, locus YOL006C, strain TOP1, active compounds read low 0.943 | S. cerevisiae deletion strains, locus YOL012C, strain htz1 0.973 | S. cerevisiae deletion strains, locus YOL147C, strain pex11, active compounds read low 1.02 | S. cerevisiae deletion strains, locus YOR001W, strain rrp6, active compounds read low 0.954 | S. cerevisiae deletion strains, locus YOR061W, strain CKA2, active compounds read low 1 | S. cerevisiae deletion strains, locus YOR069W, strain VPS5, active compounds read low 1.01 | S. cerevisiae deletion strains, locus YOR070C, strain gyp1, active compounds read low 1 | S. cerevisiae deletion strains, locus YOR080W, strain dia2, active compounds read low 1 | S. cerevisiae deletion strains, locus YOR083W, strain WHI5 (second series), active compounds read low 0.999 | S. cerevisiae deletion strains, locus YOR083W, strain WHI5, active compounds read low 1.02 | S. cerevisiae deletion strains, locus YOR106W, strain vam3, active compounds read low 1.04 | S. cerevisiae deletion strains, locus YOR136W, strain idh2, active compounds read low 1.02 | S. cerevisiae deletion strains, locus YOR144C, strain elg1, active compounds read low 1.01 | S. cerevisiae deletion strains, locus YOR184W, strain ser1, active compounds read low 1.04 | S. cerevisiae deletion strains, locus YOR231W, strain MKK1, active compounds read low 0.995 | S. cerevisiae deletion strains, locus YOR265W, strain rbl2, active compounds read low 1.02 | S. cerevisiae deletion strains, locus YOR270C, strain vph1, active compounds read low 0.988 | S. cerevisiae deletion strains, locus YOR290C, strain snf2, active compounds read low 1.06 | S. cerevisiae deletion strains, locus YOR316C, strain cot1, active compounds read low 1.02 | S. cerevisiae deletion strains, locus YPL051W, strain arl3, active compounds read low 1.03 | S. cerevisiae deletion strains, locus YPL055C, strain LGE1, active compounds read low 1.02 | S. cerevisiae deletion strains, locus YPL078C, strain atp4, active compounds read low 1.04 | S. cerevisiae deletion strains, locus YPL106C, strain sse1, active compounds read low 1.05 | S. cerevisiae deletion strains, locus YPL240C, strain hsp82, active compounds read low 0.998 | S. cerevisiae deletion strains, locus YPL241C, strain CIN2, active compounds read low 1 | S. cerevisiae deletion strains, locus YPL256C, strain CLN2, active compounds read low 0.964 | S. cerevisiae deletion strains, locus YPR119W, strain clb2, active compounds read low 1.01 | S. cerevisiae deletion strains, locus YPR141C, strain kar3, active compounds read low 1.02 | S. cerevisiae deletion strains, locus YPR163C, strain tif3, active compounds read low 1.02 | S. cerevisiae deletion strains, locus YPR167C, strain met16, active compounds read low 1.02 | S. cerevisiae deletion strains, strain wtn01, active compounds read low 1.04 | S. cerevisiae strains, strain wild type, active compounds read low 1
active: S. cerevisiae deletion strains, locus YNL248C, strain rpa49, active compounds read low 1.13 [resistant]
